The panel holds about 83,000 compounds, 20% with a hit somewhere; the sample as a whole holds those more often.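 Method: cells in 96-well plates; compound added at one concentration; 48 h incubation; percent growth measured; values under 10 scored active.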 Active and inactive are the calls of the source.
Columns and labels:
Experiment in all cases: NCI-60 one-dose screen, 48 h (100 = growth as untreated, 0 = no growth, -100 = all killed)
Conditions in all cases: 10 µM unless noted
EKVX NSCLC = system: EKVX NSCLC
SN12C renal = system: SN12C renal
UO-31 renal = system: UO-31 renal
TK-10 renal = system: TK-10 renal
ACHN renal = system: ACHN renal
CAKI-1 renal = system: CAKI-1 renal
A498 renal = system: A498 renal
CCRF-CEM leukemia = system: CCRF-CEM leukemia
SR leukemia = system: SR leukemia
RPMI-8226 leukemia = system: RPMI-8226 leukemia
OVCAR-8 ovarian = system: OVCAR-8 ovarian
OVCAR-5 ovarian = system: OVCAR-5 ovarian
OVCAR-4 ovarian = system: OVCAR-4 ovarian
SK-OV-3 ovarian = system: SK-OV-3 ovarian
IGROV1 ovarian = system: IGROV1 ovarian
OVCAR-3 ovarian = system: OVCAR-3 ovarian
HS 578T breast = system: HS 578T breast
NCI/ADR-RES ovarian = system: NCI/ADR-RES ovarian
MOLT-4 leukemia = system: MOLT-4 leukemia

Measured: growth

Cc1cc(NCCCCNc2ccnc3cc(Cl)ccc23)nc(Nc2ccc(C(=O)N3CCCCC3)cc2)n1
active: TK-10 renal -49.2% | ACHN renal -4.47% | CCRF-CEM leukemia -20% | SR leukemia -29% | RPMI-8226 leukemia -35.8% | OVCAR-8 ovarian 7.65% | OVCAR-3 ovarian 8.51% | HS 578T breast -28.9%
inactive: EKVX NSCLC 41.1% | SN12C renal 29.6% | UO-31 renal 33.5% | CAKI-1 renal 79.5% | A498 renal 53.4% | OVCAR-5 ovarian 82.7% | OVCAR-4 ovarian 34.8% | SK-OV-3 ovarian 97.2% | IGROV1 ovarian 29.8% | NCI/ADR-RES ovarian 47.5%

Cc1c2c(c(C)c3c1oc1cc(O)ccc13)C(=O)N(CCN1CCCCC1)C2=O
inactive: EKVX NSCLC 101% | SN12C renal 85.9% | UO-31 renal 74.9% | TK-10 renal 96.7% | ACHN renal 84.3% | CAKI-1 renal 76.3% | A498 renal 106% | MOLT-4 leukemia 80.4% | RPMI-8226 leukemia 74.6% | OVCAR-8 ovarian 64.2% | OVCAR-5 ovarian 114% | OVCAR-4 ovarian 94.1% | SK-OV-3 ovarian 105% | IGROV1 ovarian 82.8% | OVCAR-3 ovarian 99.1% | HS 578T breast 89.8% | NCI/ADR-RES ovarian 81.7%

CC/C=C\C[C@H](O)C/C=C1/C(=O)C=C[C@@H]1C/C=C\CCCC(=O)OC
inactive: EKVX NSCLC 35.5% | A498 renal 103% | OVCAR-4 ovarian 36.8% | SK-OV-3 ovarian 35.9% | HS 578T breast 41.1% | NCI/ADR-RES ovarian 20.6%
active: SN12C renal -7.19% | UO-31 renal -75.1% | TK-10 renal -1.5% | ACHN renal -57.5% | CAKI-1 renal -15.6% | MOLT-4 leukemia -6.76% | SR leukemia -4.28% | RPMI-8226 leukemia -11.5% | OVCAR-8 ovarian -6.94% | IGROV1 ovarian 0.514% | OVCAR-3 ovarian -6.12%

OC(c1cccc(-n2ccc(C(F)(F)F)n2)c1)c1cnccc1NC1CCCCCC1 (configuration not stated)
inactive: EKVX NSCLC 72.6% | SN12C renal 47.8% | UO-31 renal 41.5% | TK-10 renal 86.7% | CAKI-1 renal 66.5% | A498 renal 60.4% | OVCAR-5 ovarian 15.2% | OVCAR-4 ovarian 40.8% | IGROV1 ovarian 38.5% | OVCAR-3 ovarian 52.4% | HS 578T breast 49.8% | NCI/ADR-RES ovarian 30%
active: ACHN renal -32.2% | CCRF-CEM leukemia 8.54% | MOLT-4 leukemia -14.2% | RPMI-8226 leukemia -33.4%

COc1ccc(OC)c(-c2c(C#N)c(-c3ccc(Cl)cc3)nc3c2c(-c2ccccc2)nn3-c2ccccc2)c1
inactive: EKVX NSCLC 102% | SN12C renal 95% | UO-31 renal 81.4% | TK-10 renal 103% | ACHN renal 102% | CAKI-1 renal 67.9% | A498 renal 113% | CCRF-CEM leukemia 98.8% | MOLT-4 leukemia 86.1% | RPMI-8226 leukemia 95.8% | OVCAR-8 ovarian 101% | OVCAR-5 ovarian 101% | OVCAR-4 ovarian 102% | SK-OV-3 ovarian 100% | IGROV1 ovarian 108% | OVCAR-3 ovarian 107% | HS 578T breast 100% | NCI/ADR-RES ovarian 99.6%

NC(N)=NN=C(c1ccccc1)c1ccccc1
inactive: EKVX NSCLC 65.3% | SN12C renal 51.3% | UO-31 renal 63.6% | TK-10 renal 46.1% | ACHN renal 48.1% | CAKI-1 renal 50.4% | A498 renal 34% | CCRF-CEM leukemia 27.7% | MOLT-4 leukemia 31.8% | RPMI-8226 leukemia 25% | OVCAR-8 ovarian 40% | OVCAR-5 ovarian 79.3% | OVCAR-4 ovarian 71% | IGROV1 ovarian 48.1% | OVCAR-3 ovarian 21.3% | NCI/ADR-RES ovarian 59.3%
active: SK-OV-3 ovarian 5.22%

O=C1/C(=C\c2cccnc2)SC(=S)N1CCc1ccc(O)cc1
inactive: EKVX NSCLC 64.7% | SN12C renal 18.4% | TK-10 renal 38.5% | ACHN renal 29.4% | CAKI-1 renal 30.5% | A498 renal 85.1% | CCRF-CEM leukemia 23.9% | MOLT-4 leukemia 68.6% | RPMI-8226 leukemia 16.7% | OVCAR-8 ovarian 62.6% | OVCAR-5 ovarian 58.8% | OVCAR-4 ovarian 64% | SK-OV-3 ovarian 96.4% | IGROV1 ovarian 62.9% | OVCAR-3 ovarian 35.7% | HS 578T breast 74.7% | NCI/ADR-RES ovarian 47.9%

CCCCOc1nc2ccccc2cc1C1CNC(=O)c2ccccc2N1 (configuration not stated)
active: A498 renal -11.2% | OVCAR-3 ovarian -9.73% | NCI/ADR-RES ovarian 3.84%
inactive: SN12C renal 44.1% | UO-31 renal 41.3% | TK-10 renal 34.3% | ACHN renal 46.7% | CAKI-1 renal 42.6% | CCRF-CEM leukemia 12.6% | SR leukemia 19.8% | RPMI-8226 leukemia 25.6% | OVCAR-8 ovarian 22.4% | OVCAR-5 ovarian 55.3% | OVCAR-4 ovarian 47.7% | SK-OV-3 ovarian 14.8% | IGROV1 ovarian 38% | HS 578T breast 34.1%
